# Test results: the supplement of paper PMC8728848
# About 410 targets per protein were measured; listed, in parts, are those with the strongest signals and a random draw of the rest.
# B1: Vd7LysM (Verticillium dahliae) (protein)
# chain: RRGPEPKYPPAAGTSSYCSYWVDYEGDKSCSRVLEDNVVVLKDFARWNPTVGADCSGIKAGNSYCVEAFGEPEPIEVTTTTRAATTTTQPTATTTTFANGIATPQPTQSGMVTNCNKFHWIAEGVSCSQVISFQKITLADFVKWNPSVKSDCSGMWAGVNVCVGVVGSSTDTAKPTTTAPSNGVVTPQPTQPSMVTNCNKFHWIAKGVTCQQVISYQKISLADFVKWNPSVLSDCSGMWAEVQVCVGVIGSTPTTLATTTTTAGNGVSTPLPTQPGMVTNCAKFHWVAKGVTCNQIYSFQKITLEQFVSYNPTVKSDCSGMQAEVQVCVGLIAGTTPTTTRPPTTTAPGNGVSTPQPTQPGMVTNCAKFHWVAKGVTCNQIYSFQKITLEQFVSFNPTVKSDCTGMQAEVNVCVGLIGGNPTPTQTGNGIATPTPIQPGMVSNCKKFHWIAQGVTCQQVISFQKITLADFVKWNTGVGSDCRTMWAETNVCVGV
# Legend:
# Assay in all cases: glycan array binding signal (z-score within array); higher = stronger binding
# Settings in all cases: glycan notation: IUPAC condensed, linker removed
# [1] = molecular target: Fuc(a1-2)Gal(b1-3)GalNAc(a1-3)[Fuc(a1-2)]Gal(b1-4)GlcNAc
# Procedure, shortened: (§1)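 The Consortium for Functional Glycomics database supplied 3228 glycan arrays, of which those lacking an available protein sequence were dropped. The binding signal, a within-array Z-score, was averaged across arrays of the same protein sequence and across linkers. Negative scores can be read as non-binding.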
# [2] = molecular target: Fuc(a1-2)Gal(b1-3)GlcNAc(b1-3)[Gal(b1-4)GlcNAc(b1-6)]Gal(b1-4)Glc
# Procedure, shortened: as §1
# [3] = molecular target: Fuc(a1-2)Gal(b1-3)[Fuc(a1-4)]GlcNAc(b1-3)[Gal(b1-4)GlcNAc(b1-6)]Gal(b1-4)Glc
# Procedure, shortened: as §1
# Fuc(a1-2)Gal(b1-4)Glc6S = molecular target: Fuc(a1-2)Gal(b1-4)Glc6S
# Procedure, shortened: as §1
# [4] = molecular target: Fuc(a1-2)Gal(b1-4)GlcNAc(b1-2)Man(a1-3)[Fuc(a1-2)Gal(b1-4)GlcNAc(b1-2)Man(a1-6)]Man(b1-4)GlcNAc(b1-4)GlcNAc
# Procedure, shortened: as §1
# [5] = molecular target: Fuc(a1-2)Gal(b1-4)GlcNAc(b1-2)[Fuc(a1-2)Gal(b1-4)GlcNAc(b1-4)]Man(a1-3)[Fuc(a1-2)Gal(b1-4)GlcNAc(b1-2)Man(a1-6)]Man(b1-4)GlcNAc(b1-4)GlcNAc
# Procedure, shortened: as §1
# [6] = molecular target: Fuc(a1-2)Gal(b1-4)GlcNAc(b1-3)Gal(b1-4)GlcNAc(b1-2)Man(a1-3)[Fuc(a1-2)Gal(b1-4)GlcNAc(b1-3)Gal(b1-4)GlcNAc(b1-2)Man(a1-6)]Man(b1-4)GlcNAc(b1-4)GlcNAc
# Procedure, shortened: as §1
# [7] = molecular target: Fuc(a1-2)Gal(b1-4)GlcNAc(b1-3)Gal(b1-4)GlcNAc(b1-3)Gal(b1-4)GlcNAc
# Procedure, shortened: as §1
# [8] = molecular target: Fuc(a1-2)Gal(b1-4)GlcNAc(b1-6)GalNAc
# Procedure, shortened: as §1
# [9] = molecular target: Fuc(a1-2)[GalNAc(a1-3)]Gal(b1-4)GlcNAc(b1-3)Gal(b1-4)GlcNAc
# Procedure, shortened: as §1
# [10] = molecular target: Fuc(a1-2)[GalNAc(b1-3)]Gal
# Procedure, shortened: as §1
# [11] = molecular target: Fuc(a1-3)[Gal(b1-4)]Glc6S
# Procedure, shortened: as §1
# [12] = molecular target: Fuc(a1-3)[Gal(b1-4)]GlcNAc
# Procedure, shortened: as §1
# [13] = molecular target: Fuc(a1-3)[Gal3S(b1-4)]GlcNAc6S
# Procedure, shortened: as §1
# [14] = molecular target: Gal(a1-3)[Gal(a1-4)]Gal(b1-4)GlcNAc
# Procedure, shortened: as §1
# Gal(a1-4)Gal(b1-4)Glc = molecular target: Gal(a1-4)Gal(b1-4)Glc
# Procedure, shortened: as §1
# Gal(a1-4)GlcNAc = molecular target: Gal(a1-4)GlcNAc
# Procedure, shortened: as §1
# Gal(a1-6)Glc = molecular target: Gal(a1-6)Glc
# Procedure, shortened: as §1
# [15] = molecular target: Gal(b1-3)GalNAc(b1-4)Gal(b1-4)Glc
# Procedure, shortened: as §1
# Gal(b1-3)GlcNAc = molecular target: Gal(b1-3)GlcNAc
# Procedure, shortened: as §1
# [16] = molecular target: Gal(b1-3)[Fuc(a1-4)]GlcNAc
# Procedure, shortened: as §1
# [17] = molecular target: Gal(b1-3)[Fuc(a1-4)]GlcNAc(b1-3)Gal(b1-3)[Fuc(a1-4)]GlcNAc
# Procedure, shortened: as §1
# [18] = molecular target: Gal(b1-3)[Neu5Ac(a2-6)]GlcNAc(b1-4)Gal(b1-4)Glc
# Procedure, shortened: as §1
# Gal(b1-4)Glc6S = molecular target: Gal(b1-4)Glc6S
# Procedure, shortened: as §1
# [19] = molecular target: Gal(b1-4)GlcNAc(b1-2)Man(a1-3)[Gal(b1-4)GlcNAc(b1-2)Man(a1-6)][Gal(b1-4)GlcNAc(b1-4)]Man(b1-4)GlcNAc(b1-4)[Fuc(a1-6)]GlcNAc
# Procedure, shortened: as §1
# [20] = molecular target: Gal(b1-4)GlcNAc(b1-3)Gal(b1-4)GlcNAc(b1-2)[Gal(b1-4)GlcNAc(b1-3)Gal(b1-4)GlcNAc(b1-6)]Man(a1-6)[Gal(b1-4)GlcNAc(b1-3)Gal(b1-4)GlcNAc(b1-2)Man(a1-3)]Man(b1-4)GlcNAc(b1-4)[Fuc(a1-6)]GlcNAc
# Procedure, shortened: as §1
# [21] = molecular target: Gal(b1-4)GlcNAc(b1-3)Gal(b1-4)GlcNAc(b1-3)Gal(b1-4)GlcNAc(b1-3)Gal(b1-4)GlcNAc(b1-3)Gal(b1-4)GlcNAc(b1-2)[Gal(b1-4)GlcNAc(b1-3)Gal(b1-4)GlcNAc(b1-3)Gal(b1-4)GlcNAc(b1-3)Gal(b1-4)GlcNAc(b1-3)Gal(b1-4)GlcNAc(b1-6)]Man(a1-6)[Gal(b1-4)GlcNAc(b1-3)Gal(b1-4)GlcNAc(b1-3)Gal(b1-4)GlcNAc(b1-3)Gal(b1-4)GlcNAc(b1-3)Gal(b1-4)GlcNAc(b1-2)Man(a1-3)]Man(b1-4)GlcNAc(b1-4)[Fuc(a1-6)]GlcNAc
# Procedure, shortened: as §1
# Gal4S6S(b1-4)GlcNAc = molecular target: Gal4S6S(b1-4)GlcNAc
# Procedure, shortened: as §1
# [22] = molecular target: GalNAc(a1-3)GalNAc(b1-3)Gal(a1-4)Gal(b1-4)GlcNAc
# Procedure, shortened: as §1
# [23] = molecular target: GalNAc(b1-4)GlcNAc(b1-2)Man(a1-3)[GalNAc(b1-4)GlcNAc(b1-2)Man(a1-6)]Man(b1-4)GlcNAc(b1-4)GlcNAc
# Procedure, shortened: as §1
binder,measurement,setting,value
B1,glycan array binding signal (z-score),[1],-0.691
same,glycan array binding signal (z-score),[2],-0.772
same,glycan array binding signal (z-score),[3],-1.91
same,glycan array binding signal (z-score),Fuc(a1-2)Gal(b1-4)Glc6S,2.67
same,glycan array binding signal (z-score),[4],2.13
same,glycan array binding signal (z-score),[5],-0.492
same,glycan array binding signal (z-score),[6],0.254
same,glycan array binding signal (z-score),[7],3.25
same,glycan array binding signal (z-score),[8],0.512
same,glycan array binding signal (z-score),[9],1.94
same,glycan array binding signal (z-score),[10],0.38
same,glycan array binding signal (z-score),[11],0.721
same,glycan array binding signal (z-score),[12],-0.68
same,glycan array binding signal (z-score),[13],1.04
same,glycan array binding signal (z-score),[14],-0.317
same,glycan array binding signal (z-score),Gal(a1-4)Gal(b1-4)Glc,3.04
same,glycan array binding signal (z-score),Gal(a1-4)GlcNAc,0.386
same,glycan array binding signal (z-score),Gal(a1-6)Glc,-1.58
same,glycan array binding signal (z-score),[15],2.86
same,glycan array binding signal (z-score),Gal(b1-3)GlcNAc,-0.186
same,glycan array binding signal (z-score),[16],-0.618
same,glycan array binding signal (z-score),[17],1.63
same,glycan array binding signal (z-score),[18],-0.885
same,glycan array binding signal (z-score),Gal(b1-4)Glc6S,0.592
same,glycan array binding signal (z-score),[19],-0.393
same,glycan array binding signal (z-score),[20],2.56
same,glycan array binding signal (z-score),[21],4.04
same,glycan array binding signal (z-score),Gal4S6S(b1-4)GlcNAc,0.198
same,glycan array binding signal (z-score),[22],0.706
same,glycan array binding signal (z-score),[23],-1.23
